Bioassay records (PubChem BioAssay)
GPR151 activ: activators of human GPR151; Q8TDV0; PathHunter beta-arrestin GPR151 cells, luminescence; activation, % at 11.2 µM; hit rate 1% among 650,000; AID 1508602; in the data active = activation above about 4.9%;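 also: 0% = median of compound wells and 100% = cells with positive control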
Target sequence (Q8TDV0 whole entry, looked up): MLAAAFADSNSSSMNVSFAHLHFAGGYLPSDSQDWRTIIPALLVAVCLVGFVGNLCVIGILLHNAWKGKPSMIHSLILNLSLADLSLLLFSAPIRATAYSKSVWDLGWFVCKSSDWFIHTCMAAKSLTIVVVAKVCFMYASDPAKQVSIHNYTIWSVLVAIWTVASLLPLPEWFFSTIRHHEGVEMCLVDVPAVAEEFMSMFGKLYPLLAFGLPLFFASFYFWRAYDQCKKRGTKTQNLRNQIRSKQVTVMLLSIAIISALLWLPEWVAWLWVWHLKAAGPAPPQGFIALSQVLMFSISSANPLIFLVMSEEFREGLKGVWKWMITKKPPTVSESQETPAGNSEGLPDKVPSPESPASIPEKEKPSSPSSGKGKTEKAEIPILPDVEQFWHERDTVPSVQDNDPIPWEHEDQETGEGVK
MITF primary: inhibitors of human MITF. O75030. AlphaScreen MITF homodimerization, bead proximity signal. inhibition, % at 2.6 µM. hit rate 0.91% among 650,000. AID 1259374; in the data active = inhibition above about 50%;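 also: 0% = vehicle wells with protein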
TEAD-YAP block: TEAD-YAP interaction inhibition; hit rate 1.4% among 640,000; inhibition, % at 9.12 µM; HEK-TIYL cells, TEAD-Gal4/YAP UAS-luciferase luminescence; in the data active = inhibition above about 32%;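 also: 0% = median of test compound wells and 100% = reference inhibitor wells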
FBW7 act: human FBW7 E3 ligase activation, primary screen; AID 1259310; normalized activity (activation), % at 26.1 µM; Q969H0; hit rate 0.13% among 650,000; AlphaScreen FBW7–phospho-cyclin E peptide binding, activator screen; in the data active = normalized activity above about 1.9%;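 also: purified mutant Fbw7 with reduced substrate affinity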
MITF confirm: human MITF inhibition, confirmation | shares compounds with MITF primary | hit rate 16% among 4,700 | AlphaScreen MITF homodimerization, biotin/His-MITF beads | inhibition, % at 2.6 µM;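 active = inhibition above a cutoff derived from the DMSO control wells, cut at about 28% in these data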;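 also: 0% = MITF dimer wells with DMSO only; inhibitors lower the bead chemiluminescence by keeping MITF from dimerizing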
AlphaScreen DR: counter-screen: compounds optically interfering with AlphaScreen | shares compounds with MITF primary | AlphaScreen optical interference counterscreen, cell-free | IC50, µM | hit rate 6% among 480 | AID 1259373; call rule not given here
AS interf ctr: AlphaScreen optical interference, counter-screen | shares compounds with MITF primary | LysRS AlphaScreen counterscreen, signal interference, triplicate | inhibition, % at 2.6 µM | hit rate 7.6% among 4,700;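 active = inhibition above a cutoff derived from the DMSO control wells, cut at about 30% in these data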
Starred values were filed as active, the others as inactive; x = not tested or not shown; ! = not confirmed by another sample. The list is not random: actives were taken first. Their share in the collection is about 3.5%.

SMILES | GPR151 activ | MITF primary | TEAD-YAP block | FBW7 act | MITF confirm | AS interf ctr | others
Cn1c(NC(=O)c2ccc(Cl)c(Cl)c2)nc2ccccc21 | 0 | 22 | -20 | 0 | x | x
COC(=O)c1ccc(CN2CCN(Cc3ccc4c(c3)OCO4)CC2)cc1 | 0 | 56* | 2 | 0 | 5 | 1
CCN(CC)C(=O)c1ccc(Oc2ccc([N+](=O)[O-])cc2)cc1 | 2 | 2 | 6 | 0 | x | x
CCCN(Cc1cccc([N+](=O)[O-])c1)CC1CC1 | 0 | 54* | 4 | 1 | -91 | -4
CCOC(=O)c1cnc2ccc(OCC)cc2c1Nc1ccc(Oc2ccccc2)cc1 | 1 | 15 | -2 | 0 | x | x
CCN(Cc1ccccc1)C1CCN(Cc2ccccn2)CC1 | -1 | 59* | 4 | 0 | -10 | 0
CCCCN(c1ccccc1)c1ncnc(N)c1[N+](=O)[O-] | -2 | -7 | 28 | 0 | x | x
CCCN1CCC(NCCc2ccc(Cl)cc2)CC1 | 0 | 51* | 5 | 0 | 0 | 1
CCOc1ccccc1CN(CCc1ccc2c(c1)OCO2)Cc1ccccn1 | -2 | 84* | -8 | 0 | 4 | 24
Cc1ccccc1NC(=O)N1CCN(CC(=O)c2ccco2)CC1 | -1 | 54* | -11 | 0 | 10 | 22
CC(=O)c1cccc(OCC(O)CNCc2cccc(C(F)(F)F)c2)c1 (stereo not given) | -1 | 57* | 5 | 0 | -4 | 8
CCOc1ccc(C(=O)Nc2c(C)ccc3nsnc23)cc1Cl | -1 | 14 | 4 | 0 | x | x
Cc1ccccc1CN1CCC(N2CCC(C(=O)N3CCCC3)CC2)CC1 | 1 | 2 | 6 | 0 | x | x
Cc1ccc(-c2ncn(-c3ccc(Nc4nccc(-c5ccc(Cl)nc5)n4)cc3)n2)cn1 | 0 | 8 | -17 | 0 | x | x
Cc1cc(=O)n(C)c(=O)n1CCCNC(C)c1ccccc1 (stereo not given) | -1 | 84* | 7 | 0 | 6 | 22
CCCc1nc(SCC(=O)NC(C)(C)C)c2ccccc2n1 | -1 | 53* | -11 | 0 | 7 | 15
Cc1ccc(NC(=O)CN2C(=O)N/C(=C/c3cccc(C)c3)C2=O)cc1 | -1 | -6 | 2 | 0 | x | x
CCc1cc2c(=O)n(C)c(SCC(=O)Nc3ccc(S(N)(=O)=O)cc3)nc2s1 | -1 | 3 | -5 | 0 | x | x
O=c1[nH]cc(S(=O)(=O)O)c2ccccc12 | 1 | 65* | 1 | 1 | -4 | 1
COc1ccc(CNc2nc3c(Cl)cccc3s2)c(OC)c1OC | -1 | 12 | 0 | 0 | x | x
COc1cc2c(cc1CN1CCN(C(=O)c3cc(OC)c(OC)c(OC)c3)CC1)OCO2 | 0 | 53* | 5 | 0 | 12 | 9
OCC1(CO)CSC(Nc2ccccc2)=N1 | -1 | 1 | 8 | 0 | x | x
COc1ccc(/C(C)=N\NC(=O)CNC(=O)c2ccccc2Br)c(OC)c1 | 0 | -3 | 10 | 0 | x | x
Cn1c(CN2CCN(Cc3ccccc3)CC2)nc(=O)c2ccccc21 | -1 | 71* | -4 | 0 | -17 | 3
COC(=O)C(Cc1c[nH]c2ccccc12)NC(=O)C(C)C (stereo not given) | 1 | 24 | 3 | 0 | x | x
SMILES | GPR151 activ | MITF primary | TEAD-YAP block | FBW7 act | MITF confirm | AS interf ctr | others
COc1cccc(-c2cc(CNC(=O)c3ccc4c(c3)OCO4)no2)c1 | 1 | 51* | 3 | 0 | 9 | -11
N#Cc1c(-c2ccco2)cc(-c2ccco2)nc1N | -1 | 85* | 5 | -1 | 73* | 20 | AlphaScreen DR=>6.5
CCOC(=O)C1CCN(Cc2nc3ccc(Cl)cc3n2CCO)CC1 | 1 | 72* | -3 | 0 | 8 | 14
Cc1c(C(=O)N(C)Cc2ccccc2)sc2nc(C)n(C)c(=O)c12 | -2 | 4 | -1 | 0 | x | x
S=c1[nH]nc(-c2ccco2)n1/N=C/C=C/c1ccco1 | -1 | 73* | -8 | -1 | 33* | 2 | AlphaScreen DR=>6.5
COc1cc(CN2CCN(Cc3cccc(Br)c3)CC2)cc(OC)c1OC | 0 | 69* | 7 | 0 | 8 | 13
OCCN1CCN(C2CCN(Cc3ccccc3F)CC2)CC1 | 0 | 82* | 0 | 0 | 3 | 6
COc1cc(OC)cc(C(=O)N2CCN(Cc3ccncc3)CC2)c1 | 1 | 84* | 9 | 0 | 4 | 4
c1ccc(OCCNc2ncnc3nc(N4CCN(c5ccccn5)CC4)[nH]c23)cc1 | 3 | 12 | 1 | 0 | x | x
COc1ccccc1N1CCN(CC(=O)c2ccc(F)cc2)CC1 | 1 | 69* | 3 | 0 | 5 | 8
Cc1oc(-c2ccc(Cl)cc2)nc1CSCC(=O)N1CCCCCC1 | 3 | 5 | 6 | 0 | x | x
O=C(CN1CCN(Cc2cccc3ccccc23)CC1)c1ccco1 | -1 | 67* | -1 | 0 | 6 | 10
FC(F)(F)c1cccc(CNc2nc(Nc3ccncc3)nc3c2ncn3-c2ccsc2)c1 | 1 | 2 | -4 | 0 | x | x
CCOc1cc(CN2CCN(Cc3ccc4c(c3)OCO4)CC2)ccc1O | 0 | 75* | -8 | 0 | 14 | 13
COc1cc(-c2cnc3c(NC4CCC(O)CC4)nccn23)cc(OC)c1OC (stereo not given) | 0 | 0 | 15 | 0 | x | x
O=c1nc(-c2ccccc2)c2ccccc2[nH]1 | -1 | 11 | -14 | 0 | x | x
COc1ccc(-c2[nH]nc3nc(-c4cc(OC)c(O)c(OC)c4)cc(C(=O)O)c23)cc1 | 1 | 70* | -4 | 0 | 19 | 27
O=C1CSc2ccc(S(=O)(=O)N3CCCC3)cc2N1 | 0 | 116* | 2 | 0 | 10 | 9
Cc1ccc(C(=O)Oc2coc(CSc3nc(C)cc(C)n3)cc2=O)cc1 | -2 | 55* | -1 | 0 | 12 | 15
COc1ccc(CCNc2ccc(Cl)cn2)cc1OC | -1 | 97* | -10 | 0 | -12 | -6
CCCCCCCCCCCCCCCC(=O)OC[C@H](O)[C@H]1OC(=O)C(=O)C1O (stereo not given in full) | -2 | 81* | 24 | 0 | 42* | -13 | AlphaScreen DR=>6.5
N/C(=N\OC(=O)c1ccccc1Br)c1ccc(Cl)cc1 | 0 | 6 | -54 | 0 | x | x
CC(C)[C@H](O)C(=O)N1CCC[C@H]1C(=O)Nc1ccc2[nH]ncc2c1 | 4 | 9 | -1 | 0 | x | x
O=C(O)COc1ccc(NC(=O)COc2ccc(Cl)cc2)cc1 | 2 | 3 | 9 | 0 | x | x
CC1CN(C(=S)NC(=O)c2cccs2)CC(C)O1 (stereo not given) | 0 | 14 | 7 | 0 | x | x
CCc1ccc(CN2CCN(S(=O)(=O)CC)CC2)cc1 | 3 | 51* | -9 | 0 | 25 | 17
